Laboratory results reported in paper PMC5540273 (PLoS ONE, 2017).
Where “and” joins values, the source holds several entries; their conditions need not be identical. Identical values can stand only once. Like-named read-outs stand apart in the source and are kept apart here.

Columns and labels:
[1] = system: T1, YANK3; details: concentration: 1 μM, replicates: in singlicate, n = 1
T1 construct: gene STK32C

[2] = system: T2, YES; details: concentration: 1 μM, replicates: in singlicate, n = 1
T2 construct: gene YES1

[3] = system: T3, YSK1; details: concentration: 1 μM, replicates: in singlicate, n = 1
T3 construct: gene STK25

[4] = system: T4, YSK4; details: concentration: 1 μM, replicates: in singlicate, n = 1
T4 construct: gene MAP3K19

[5] = system: ZAK; details: concentration: 1 μM, replicates: in singlicate, n = 1
[6] = system: ZAP70; details: concentration: 1 μM, replicates: in singlicate, n = 1
[7] = system: T5, p38-alpha; details: concentration: 1 μM, replicates: in singlicate; n = 1
T5 construct: gene MAPK14

[8] = system: T6, p38-beta; details: concentration: 1 μM, replicates: in singlicate; n = 1
T6 construct: gene MAPK11

[9] = system: p38-delta; details: concentration: 1 μM, replicates: in singlicate, n = 1
[10] = system: T7, p38-gamma; details: concentration: 1 μM, replicates: in singlicate, n = 1
T7 construct: gene MAPK12
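Also: KINOMEscan kinase panel screen.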

Compound	%Inh [1] [%]	%Inh [2] [%]	%Inh [3] [%]	%Inh [4] [%]	%Inh [5] [%]	%Inh [6] [%]	%Inh [7] [%]	%Inh [8] [%]	%Inh [9] [%]	%Inh [10] [%]	%Inh ([1]; 1 µM)	%Inh ([2]; 1 µM)	%Inh ([3]; 1 µM)	%Inh ([4]; 1 µM)	%Inh ([5]; 1 µM)	%Inh ([6]; 1 µM)	%Inh ([9]; 1 µM)	%Inh ([10]; 1 µM)
CC(C)(C)n1cnc2c(N)ncnc21 [SKF-97359]	0	27	0	0	0	21	0	0	0	2								
NS(=O)(=O)CCc1cccc(Nc2nccc(-c3c(-c4cccc(NC(=O)c5c(F)cccc5F)c4)nn4ccccc34)n2)c1 [GSK336735]	37	99.8	24	20	98.4	0	97.8	98.7	54	0								
Cc1c(Cn2c(C)nn3c(=O)cc(N4CCOC(C)C4)nc23)cccc1C(F)(F)F (stereo not drawn) [GSK2344444]	13	3	0	9	0	0	0	0	17	0								
CN1c2ccc(CNc3ccc(F)cc3)cc2-c2c(cnn2C)S1(=O)=O	0	0	0	0	0	0	0	0	0	14								
Cl.Oc1cccc(Nc2ccnc3cc(-c4ccncc4)ccc23)c1 [GW494601]	0	94.6	7	91.7	84	2	50	0	25	0								
N#Cc1ccc(-c2cc(-c3c[nH]nc3-c3ccccn3)ccn2)cc1 [GW693028]	6	13	0	33	15	0	30	0	22	0								
Nc1nccc(-c2c(-c3ccc(F)cc3)ncn2C2CCN(CC(F)(F)F)CC2)n1 [SB-236560]	0	8	0	0	0	49	96.6	11	8	0								
O=C(Nc1cccc(-c2nn3ncccc3c2-c2ccnc(Nc3cccc(C(F)(F)F)c3)n2)c1)c1c(F)cccc1F [GSK299495]	10	98.7	0	33	87	51	43	24	53	13								
O=C(NCCNc1ccnc(Nc2ccc(F)cc2)n1)c1cc2ccccc2s1 [GSK1379874]	8	3	0	35	100	6	20	0	40	0								
COc1cc(Nc2nccc(N3CCC(NC(=O)c4cccc(NC(C)=O)c4)C3)n2)cc(OC)c1OC (stereo not drawn) [GSK1379754]	0	18	3	19	0	0	0	0	0	0								
N#Cc1c(N2CCOCC2)sc(-c2ccn[nH]2)c1-c1ccc(Cl)cc1	16	7	0	28	0	0	7	14	0	6								
CCCCCc1nc2c(N)ncnc2n1CCCCC [SKF-97255]	0	0	12	14	13	13	0	19	0	50								
O=C(Nc1n[nH]c2cc(-c3cccc(F)c3)ccc12)C1CC1 [SB-735464]	0	1	0	82	8	0	1	7	0	15								
Fc1ccc(-c2nn3c(OCC(F)(F)F)cccc3c2-c2ccncc2)cc1 [GW514784]	0	11	17	0	17	0	99.9	40	22	1								
CC(=O)Nc1ccc(COc2ccc(Nc3ccnc4cc(-c5ccccn5)ccc34)cc2)cc1.Cl [GW440148]	0	23	18	18	73	0	28	0	40	0								
[2H]C([2H])(c1cccc(C(F)(F)F)c1C)n1ccn2c(=O)nc(N3CCOCC3)cc12 [GSK2336394]	0	7	0	26	4	24	0	0	46	0								
CNc1ncnc2[nH]ncc12 [SKF-18355]	0	0	0	46	0	24	6	8	0	0								

Compound	%Inh [1] [%]	%Inh [2] [%]	%Inh [3] [%]	%Inh [4] [%]	%Inh [5] [%]	%Inh [6] [%]	%Inh [7] [%]	%Inh [8] [%]	%Inh [9] [%]	%Inh [10] [%]	%Inh ([1]; 1 µM)	%Inh ([2]; 1 µM)	%Inh ([3]; 1 µM)	%Inh ([4]; 1 µM)	%Inh ([5]; 1 µM)	%Inh ([6]; 1 µM)	%Inh ([9]; 1 µM)	%Inh ([10]; 1 µM)
COc1ccc(Nc2ncc(C#N)c(Nc3ccccc3C(N)=O)n2)cc1N1CCN(C)CC1.Cl [GSK1558669]	48	98.8	95.2	99.7	64	98.1	0	0	0	32								
Cn1cc(-c2ccc3c(c2)CCN3C(=O)Cc2ccccc2Cl)c2c(N)ncnc21 [GSK2608885]	23	99.7	20	0	97.9	0	99.9	99.5	26	20								
CSc1ccc(-c2cc3ncnc(SCC(=O)O)c3s2)cc1	0	0	0	7	0	0	0	0	34	5								
COc1ccc(COc2cc(-n3cnc4ccccc43)sc2C(N)=O)cc1 [GSK1024304]	0	0	0	15	14	0	35	0	36	0								
O=c1cc(N2CCOCC2)nc2n(Cc3cccc4ccccc34)ccn12 [GSK2333389]	38	2	0	15	3	0	0	0	16	0								
Cc1nnc(-c2ccc3occ(-c4ccc(C(C)O)cc4)c3c2)o1 (stereo not drawn)	0	3	0	19	46	1	10	13	0	1								
Cc1ccc(NC(=O)c2ccnc(N3CCN(C)CC3)c2)cc1-c1ccc(C(=O)NCC2CC2)cc1 [GW775604]	0	0	19	0	0	0	32	35	10	0								
Cl.Cl.Cl.Fc1ccc(-c2ncn(C3CCNCC3)c2-c2ccnc(Nc3ccccc3)n2)cc1 [SB-238039]							100	100			58% and 48%	22% and 26%	10% and 0%	39% and 0%	11% and 0%	12% and 14%	98.6% and 99.7%	93.1% and 100%
COc1cc2c(cc1OC[C@@H](O)CO)ncc1c3ccc(C#N)cc3[nH]c21	0	0	0	90	1	0	5	15	0	18								
COCCNC(=O)c1ccc(-c2cc(C(=O)NC3CC3)cc(F)c2C)cc1 [GW868318]	22	4	0	33	23	0	100	94	0	29								
O=C1NC(=O)C(N2CCc3ccccc32)=C1c1cccc(Cl)c1 [SB-408010]	17	0	0	0	14	29	7	7	15	0								
c1ccc(-c2n[nH]cc2-c2ccnc3ccccc23)nc1 [GW271431]	18	21	1	28	28	0	29	0	52	0								
O=C(c1ccc(-c2cc(-c3c[nH]nc3-c3ccccn3)ccn2)cc1)N1CCOCC1 [GW812171]	0	0	0	0	29	0	20	8	0	0								
Cc1nnc(-c2ccc3ncc(-c4ccc(S(C)=O)cc4)n3c2)o1 (stereo not drawn)	5	0	0	3	0	0	9	1	7	10								
NS(=O)(=O)c1cccc(-c2ccc3ncc(N4CCOCC4)nc3c2)c1 [GSK1535721]	1	7	15	89	3	0	9	0	21	0								
O=C1Cc2cc(Nc3nc(NCc4cccc(S(=O)(=O)C(F)(F)F)c4)ncc3C(F)(F)F)ccc2N1	0	8	10	25	1	9	22	0	15	0								
